# DT40 TDP1 CPT: DT40-hTDP1 cell growth loss with CPT | chicken DT40 Tdp1-/-;hTDP1 cells + 20 nM CPT, ATP luminescence, 48 h | Potency, µM (titrated, usually from 46.2 µM), without a hit: at the highest dose activity change, negative = growth inhibition, usual class: inhibitors | hit rate 12% among 420,000 | AID 686979; note: potency is the fitted concentration of half-maximal effect; % is set by controls: 0 for no effect and ±100 for the full control effect; nearly all actives have a fitted effect of over 55% in size
#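 Chicken DT40 Tdp1-/- cells stably complemented with human TDP1 were seeded at 400 cells/well in medium containing 20 nM camptothecin, exposed to pin-transferred compounds, and grown at 37 °C for at least 48 hr. Viability was read as ATP luminescence.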
# SW480 rereplic: DNA re-replication induction in SW480 cells; SW480 DNA re-replication, Hoechst DNA content imaging, 48 h; Potency, µM (top dose mostly 46.1 µM), without a hit: at the highest dose re-replication activation, hits mostly activators; hit rate 1.8% among 340,000; AID 624297; note: potency is the fitted concentration of half-maximal effect; % of control where 0% means no effect; nearly all actives have a fitted effect of over 55% in size
#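 First, 250 cells per well were seeded. Next, compound or vehicle (23 nL) was pinned in, plates sat 48 hr at 37 C. Finally Hoechst was added for 40 min before fluorescence scanning.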
# TDP1 cell noCPT: qHTS for Inhibitors of human tyrosyl-DNA phosphodiesterase 1 (TDP1): qHTS in cells in absence of CPT; DT40 Tdp1-/- hTDP1 cells, no CPT, ATP luminescence, 48 h; Potency, µM (top dose mostly 46.2 µM), for inactives: top-dose activity change, negative = growth inhibition, actives largely listed as inhibitors; hit rate 15% among 420,000; AID 686978, 2013; note: potency is the fitted concentration of half-maximal effect; % is set by controls: 0 for no effect and ±100 for the full control effect; nearly all actives have a fitted effect of over 55% in size
#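 Growth of hTDP1-complemented DT40 Tdp1-knockout cells is measured by ATP luminescence after at least 48 hr compound exposure at 37 °C, with DMSO substituting for the 20 nM CPT used in the parallel screen.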
# IL1B secr inh: inhibitors of inflammasome signaling (IL-1 beta secretion) | THP-1 LPS/ATP IL-1B secretion, AlphaLISA, 16 h; stronger effect = lower value | activity change, % at 57.5 µM | hit rate 4.7% among 360,000; in the data active = activity change below about -50%; inconclusive = mostly about -30% to -49%; note: % is set by controls: 0 for no effect and ±100 for the full control effect
#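 Secreted IL-1B measured by AlphaLISA bead assay after 16 h compound exposure of THP-1 cells; compounds (final up to 57.5 uM) added 1 h before LPS (250 ng/mL) and ATP (1.25 mM) stimulation; lower signal means less secretion.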
# MCF10A rerep: DNA re-replication induction in MCF 10a cells; hit rate 2.9% among 350,000; AID 624296; MCF 10A DNA re-replication, Hoechst nuclear intensity, 48 h; Potency, µM (top dose mostly 46.1 µM), for the others: at the top dose activity, positive = re-replication, hits mostly activators; note: potency is the fitted concentration of half-maximal effect; % of control where 0% means no effect; nearly all actives have a fitted effect of over 50% in size
# Chronic BCR inh: chronic active BCR signaling inhibition | ABC-DLBCL IkBa-CBG/CBR reporter, luminescence ratio, 4 h | Potency, µM (doses to about 46.1 µM), without a hit: at the highest dose activity change, negative = inhibition, usual class: inhibitors | hit rate 0.05% among 340,000; active = well fitted inhibition curve with a large enough effect in the signal ratio, with a control signal flat, not every such curve was filed as active; inconclusive = small, poorly fitted or top-dose-only effect, or effect the other way, or a change in a side signal; the % refers to the signal ratio;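 note: potency is the fitted concentration of half-maximal effect; plate controls were basal doxycycline-induced cells for no effect and cells given 10 µM MG132 for full effect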
#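 TMD8 ABC-DLBCL cells carrying doxycycline-inducible green luciferase fused to IkappaBalpha plus unfused red luciferase were exposed to compounds (up to 46 uM) for 4 hrs at 37C. Activity came from the overlap-corrected green/red luminescence ratio.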
# Numbers without * were called inactive; ? = inconclusive; / = no result given; [ ] = dose if it differs, or a comment. An excerpt weighted towards active compounds, which were near 19% of everything screened. Unless noted, calls come from the whole dose curve; as a rule, active = well fitted curve in the direction sought with a large enough effect; inconclusive = small, poorly fitted or top-dose-only effect, or another doubt; inactive = no such curve, though single readings can be large; an effect the other way counts as inactive or inconclusive.
SMILES,DT40 TDP1 CPT,SW480 rereplic,TDP1 cell noCPT,IL1B secr inh,MCF10A rerep,Chronic BCR inh
CCCc1ccc(-c2cc(NC(=O)CSc3nnc(N)s3)n(-c3ccccc3)n2)cc1,23µM*,7%,21µM*,?,?,?
CC1CCCC(NCC(O)COC(c2ccc(F)cc2)c2ccc(F)cc2)C1C (configuration not stated),5.2µM*,0%,2.6µM*,-115*,?,?
Cc1cc(OC(=O)c2ccc(Cl)cc2Cl)c([N+](=O)[O-])c(=O)[nH]1,-8%,-3%,4%,33,0%,-2%
Cc1ccc(C(=O)N(Cc2ccccc2)C(C)(C)C)cc1C,16µM*,-3%,15µM*,-7,23µM*,3%
CC(=O)Nc1cc(C(=O)N2CCN(c3ccccc3)CC2C)cc2ncn(CCc3ccccn3)c12 (configuration not stated),-11%[9.04 µM],/,-14%,/,/,/
O=C(OCC(=O)N1CCOCC1)c1cc(-c2ccccc2)nc2ccccc12,-7%,10%,2%,-1,?,-2%
CCOc1ccc(NC(=O)NCC2CCN(c3ccc(OC)cc3)C2)cc1 (configuration not stated),-14%,-8%,-4%,-8,?,-1%
O=C1O[C@@H](c2ccccc2)C[C@@H](O)C(=O)CCc2ccccc21,-14%,/,?,2,/,/
CC(C)C(=O)N1CCC1(C)C(=O)Nc1ccc(-n2cncn2)cc1 (configuration not stated),-1%,/,-14%,15,/,/
CCOc1ccc(Nc2cc(=O)oc3ccccc23)cc1,10µM*,-3%,18µM*,-24,-3%,-2%
O=C(Cc1ccccc1)N[C@@H](Cc1ccccc1)c1nc2ccccc2[nH]1,?,16%,23µM*,-8,30%,-6%
CN(C)CCCN(C(=O)c1ccco1)c1nc2ccc(Br)cc2s1,23µM*,?,23µM*,-70*,-1%,?
CC(C)N1C(=O)/C(=C/c2nc3ccccc3c(=O)n2-c2ccccc2)c2ccccc21,21µM*,?,23µM*,-96*,16µM*,?
Cc1ccc(SCc2nc(-c3ccc(C(=O)NCc4ccc(Cl)cc4)cc3)oc2C)cc1,15µM*,/,9.2µM*,/,/,/
COc1ccccc1CNC(=O)C1CCN(c2nnc(C)c3c(C)n(-c4ccccc4)nc23)CC1,16%,/,-22%,/,/,/
CC(C)(C)c1ccc(C(O)c2ncc(-c3ccccc3)[nH]2)cc1 (configuration not stated),?,/,-18%,-24,/,/
Cc1ccc(C)c(S(=O)(=O)Nc2ccc(O)c(C(=O)O)c2)c1,-3%,-11%,7%,32,-49%,-1%
COc1ccc(CCN2CC(C(=O)N(C)Cc3cccnc3)CC2=O)cc1OC (configuration not stated),-18%,-3%,4%,16,-7%,?
C=CCn1c(=O)n2ncnc2c2c3c(sc21)CCCC3,-17%,-10%,?,0,-1%,-1%
N#Cc1c(C(F)(F)F)cc(-c2cccs2)nc1SC(C(=O)O)c1ccccc1 (configuration not stated),-11%,-14%,?,67,21µM*,/
CCc1ccccc1Nc1nc2ccccc2[nH]1,?,?,15µM*,-5,?,/
COc1ccc(N2CCN(c3ccc(NC(=O)NN)cc3)CC2)cc1,-2%,-5%,-27%,?,?,0%
CNC(=O)c1ccsc1NC(=O)c1coc2ccccc2c1=O,?,-20%,18µM*,2,-3%,?
COc1ccc(Br)cc1/C=N/NC(=O)CNC(=O)/C=C/c1ccccc1,16µM*,2%,13µM*,89,?,0%
COc1ccc(NC(=O)CCc2nnc3n(C)c(=O)c4sccc4n23)cc1,?,/,-26%,/,/,/
SMILES,DT40 TDP1 CPT,SW480 rereplic,TDP1 cell noCPT,IL1B secr inh,MCF10A rerep,Chronic BCR inh
Cc1ccc(C(=O)N2c3nc(-c4ccco4)nn3C3(CCCCC3)[C@@H]3CCCC[C@@H]32)cc1,16µM*,/,15µM*,/,/,/
CCN(CC1CCCO1)C(=O)C1CCN(C2CCN(Cc3ccccc3C)CC2)CC1 (configuration not stated),?,0%,?,10,17%,3%
COc1ccc(NC(=O)CN(C)S(=O)(=O)c2cnc[nH]2)cc1Cl,11%,?,36%,25,0%,-19%
O=C(Cc1ccc(Cl)cc1)NNC(=S)NC(=O)c1cccnc1,?,1%,-24%,19,-5%,4%
COc1ccc(S(=O)(=O)N2CCCCC2c2cc(C(=O)Nc3ccc4c(c3)OCO4)no2)cc1 (configuration not stated),18µM*,/,15µM*,0,/,/
COc1ccccc1/C=N/NC(=O)COCC(=O)N/N=C/c1ccccc1OC,-2%,-2%,-10%,37,2%,4%
Cc1ccc(C)c(S(=O)(=O)N2CC(=O)N(CCc3ccccc3)C(=O)C2)c1,-6%,-8%,-3%,12,-40%,-1%
CCOC(=O)C1CCCN(CCC(=O)Nc2ccc(Br)c(C)c2)C1 (configuration not stated),?,-1%,?,18,11%,-2%
COc1ccc(C(=O)N2CCN(c3c(C)cccc3C)CC2)cc1OC,23µM*,-10%,?,24,3%,-2%
Cc1ccc2nsnc2c1NC(=O)c1ccc(-c2cc(Cl)ccc2Cl)o1,?,13µM*,?,-2,18%,2%
Cc1ccc(C(=O)c2oc3ccccc3c2NC(=O)c2cc(-c3cc(C)ccc3O)n[nH]2)cc1,16µM*,?,13µM*,58,1.6µM*,?
O=C(c1ccc2nsnc2c1)N1CCN(c2ccc([N+](=O)[O-])cc2)CC1,21µM*,?,21µM*,4,7%,1%
OCC1(Cc2cccc(F)c2)CCN(Cc2cccc3nccnc23)CC1,-17%,?,-27%,?,-9%,-2%
O=C(Nc1ccc(C(=O)N2CCCC2)cc1)c1ccccc1Br,-8%,0%,-5%,-12,7%,?
O=C(Nc1ccnc(-c2cccnc2)n1)c1cccc(Cl)c1Cl,21µM*,2%,23µM*,-3,19%,7%
